Measurements as given in PubChem BioAssay (NCI).
Compounds without any hit were thinned out: in the full panel of roughly 79,000, 15% have a hit. Calls of active or inactive are those of the source. No stated cut-off is given here; in the data, active means growth inhibition above about 70%; inactive means the rest.

Assays:
[1] = NCI Yeast Anticancer Drug Screen. Data for the rad50 strain (AID 155);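 further: 0% = growth of vehicle-only cultures of the same strain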; settings: S. cerevisiae rad50 strain growth inhibition; at 50.0 µM; hits give high values
Method in brief: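 Growth of the mutant yeast was measured after compound exposure and referenced to vehicle-treated cultures.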

[2] = NCI Yeast Anticancer Drug Screen. Data for the mec2-1 strain (AID 157); settings: S. cerevisiae mec2-1 strain, at 50.0 µM, hits give high values
Method in brief: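 Yeast mec2-1 mutant treated with compound. Readout: growth inhibition vs vehicle controls.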

[3] = NCI Yeast Anticancer Drug Screen. Data for the sgs1 mgt1 strain (AID 161);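 further: 0% = growth of cultures given vehicle only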; settings: S. cerevisiae sgs1 mgt1 strain, at 50.0 µM, hits give high values
Method in brief: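 Test agents were incubated with a DNA-repair-mutant yeast strain. Growth was then read and compared against vehicle-treated controls.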

[4] = NCI Yeast Anticancer Drug Screen. Data for the cln2 rad14 strain (AID 165);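 further: 0% = growth equal to vehicle treated cultures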; settings: S. cerevisiae cln2 rad14 strain, at 50.0 µM, hits give high values
Method in brief: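 cln2 rad14 yeast strain; compound exposure; growth inhibition read vs vehicle controls.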

[5] = NCI Yeast Anticancer Drug Screen. Data for the bub3 strain (AID 167); settings: S. cerevisiae bub3 mutant strain, at 50.0 µM, hits give high values
Method in brief: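 Whole-cell yeast assay. The mutant strain was incubated with compounds, and growth inhibition was determined by comparison with vehicle-treated cells.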

[6] = NCI Yeast Anticancer Drug Screen. Data for the mlh1 rad18 strain (AID 175); settings: S. cerevisiae mlh1 rad18 strain growth inhibition; at 50.0 µM; hits give high values
Method in brief: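 Yeast w/ defined DNA-repair lesions; compound exposure; growth vs vehicle controls → % inhibition.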

Measured: growth inhibition

CC(=O)Nc1nc(CCl)cs1
inactive: [1] 11.8% | [2] -1.1% | [3] 13.6% | [4] 5.55% | [5] 27.3% | [6] 9.6%

COc1ccc([C@H]2N[C@@H]2c2ccccn2)cc1
inactive: [1] 3.25% | [2] -1.5% | [3] -7.2% | [4] 17.1% | [5] 4.8% | [6] 20.9%

Nc1ccc([N+](=O)[O-])cc1[N+](=O)[O-]
inactive: [1] -24.9% | [2] 5.4% | [3] -21.2% | [4] -8.8% | [5] 0.6% | [6] 11%

O=C(Cl)OCCOCCOC(=O)Cl
inactive: [1] -4.35% | [2] -6.1% | [3] 6.95% | [4] -28.1% | [5] -3.15% | [6] -4.4%

CC1=CC(C)C/C=C/C2C3OC3(C)C(C)C3C(Cc4c[nH]c5ccccc45)NC(=O)C23C(=O)C=CC(=O)C1O (centres undefined)
active: [1] 88.4% | [2] 92.5% | [3] 92.6% | [4] 91% | [5] 91.3% | [6] 92.1%

Nc1ccc([N+](=O)[O-])cc1Cl
inactive: [1] 11.8% | [2] -7.3% | [3] 45.2% | [4] 19% | [5] 12.9% | [6] 34%

CC(CC(C)(C)[N-]CC[O-])=NCCO.O=[N+]([O-])O.[Cu+2]
inactive: [1] 10.7% | [2] 20.2% | [3] -5.7% | [4] -0.05% | [5] 26.2% | [6] 18.7%

CC(=O)OC[C@]12C[C@H](OC(=O)CC(C)C)C(C)=C[C@H]1O[C@@H]1[C@H](O)[C@@H](O)[C@@]2(C)[C@@]12CO2
active: [1] 83.2% | [2] 83% | [3] 83.3% | [4] 87.7% | [5] 81.9% | [6] 84.8%

CC(=O)OC1CC2(C)C3(CO3)C1OC1C=C(C)C(=O)C(O)C12CO (centres undefined)
inactive: [1] -10.4% | [2] -3.95% | [3] 2.75% | [4] 26.5% | [5] 8.7% | [6] 11.3%

O=P(CCl)(Oc1ccc(Cl)cc1)Oc1ccc(Cl)cc1
inactive: [1] 20.6% | [2] 16.1% | [3] 6% | [4] -19.4% | [5] 7.5% | [6] -10.2%

CC1(C)CC(=O)CC(C)(C)C1
inactive: [1] -25.6% | [2] -12.2% | [3] -1.65% | [4] 4.35% | [5] -13.2% | [6] -11.2%

CC(C)[N+](C)(CCC(C(=O)N(C)C)(c1ccccc1)c1ccccc1)C(C)C
inactive: [1] 18.6% | [2] -1.55% | [3] 4.7% | [4] 13.3% | [5] -16% | [6] 24.4%

CN1CCCC2(CCCc3ccccc32)C1 (centres undefined)
inactive: [1] 14.2% | [2] -33.1% | [3] -25.9% | [4] 15.3% | [5] -13.3% | [6] -5.2%

O=[N+]([O-])c1ccc([Se]c2ncccn2)c([N+](=O)[O-])c1
inactive: [1] -14.8% | [2] 1.95% | [3] -19.4% | [4] -8.75% | [5] -3.15% | [6] 0.5%

COc1ccc2c(c1O)[C@@]13CCN(C)[C@@H](C2)[C@H]1CC(C)C(=O)C3 (some centres undefined)
inactive: [1] 5.65% | [2] -30.6% | [3] 8.55% | [4] 17.2% | [5] -0.6% | [6] -2.5%

O=C(O)Cc1ccc([N+](=O)[O-])cc1[N+](=O)[O-]
inactive: [1] 3.55% | [2] -13.6% | [3] -7.25% | [4] -27.2% | [5] 0.05% | [6] -2.6%

CCC(Br)C(=O)O (centres undefined)
inactive: [1] 26.6% | [2] -4.3% | [3] -0.3% | [4] -22.5% | [5] 24.4% | [6] 24.8%

CC12CCC3C(CC=C4CC(=O)CCC43CCO)C1CCC2Oc1ccccc1 (centres undefined)
inactive: [1] 5.3% | [2] -11.9% | [3] -2.45% | [4] 16.4% | [5] 23.7% | [6] 13.3%

CC(C)SP(=S)(SC(C)C)SC(C)C
inactive: [1] 8% | [2] -10.1% | [3] 8.3% | [4] -20.4% | [5] 4.15% | [6] 17.1%
